Screening results from PubChem.
HT1080NT lethal: kills 2HG-producing HT-1080-NT fibrosarcoma cells. AID 686970. HT-1080-NT fibrosarcoma viability, CellTiter-Glo ATP luminescence, 48 h. Potency, µM (highest dose often 46.1 µM), usual class: cytotoxic. 1.6% of 360,000 active;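 further: NT is the 2HG producing partner of a matched IDH1 knockdown line; nearly all actives have a fitted effect of over 55% in size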
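Compounds were tested in concentration-response format on HT-1080-NT cells for 48 hours at 37 degrees C. Cell viability came from CellTiter-Glo luminescence; curves were classified by r2, response magnitude and activity.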
TDP1 cell noCPT: qHTS for Inhibitors of human tyrosyl-DNA phosphodiesterase 1 (TDP1): qHTS in cells in absence of CPT; DT40 Tdp1-/- hTDP1 cells, no CPT, ATP luminescence, 48 h; Potency, µM (top dose mostly 46.2 µM), most hits filed as inhibitors; 15% of 420,000 active; AID 686978, 2013; further: nearly all actives have a fitted effect of over 55% in size
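Growth of hTDP1-complemented DT40 Tdp1-knockout cells is measured by ATP luminescence after at least 48 hr compound exposure at 37 °C, with DMSO substituting for the 20 nM CPT used in the parallel screen.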
KB-3-1 tox: kills parental KB-3-1 adenocarcinoma cells; AID 1347075; 1.4% of 400,000 active; Potency, µM (titrated, usually from 46.1 µM), most hits filed as cytotoxic; KB-3-1 viability, CellTiter-Glo ATP luminescence, 72 h; further: nearly all actives have a fitted effect of over 60% in size
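Screening of KB-3-1 cells (DMEM, 10% FBS, phenol-red free) ran from lowest to highest compound concentration; after 72 h at 37 °C viability was read luminescently and curves fitted.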
HT1080 IDH1KD tx: kills HT-1080 cells with IDH1 knockdown. HT-1080 IDH1 knockdown viability, ATP luminescence, 48 h. AID 686971. 2% of 360,000 active. Potency, µM (highest dose often 46.1 µM), most hits filed as cytotoxic
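After a 2 h attachment period, IDH1KD HT-1080 cells took pin-transferred compound for 48 h at 37 °C; ATP-based luminescence after 10 min room-temperature reagent incubation reported viability.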
KB-V1 cytotox: kills drug-selected multidrug resistant KB-V1 cells | KB-V1 MDR cells viability, CellTiter-Glo, 72 h | Potency, µM (doses to about 46.1 µM), actives largely listed as cytotoxic | 3.4% of 400,000 active; further: nearly all actives have a fitted effect of over 60% in size
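qHTS viability screen in drug-selected KB-V1 MDR cells: 72 h compound treatment at 37 degrees C, ATP luminescence end point.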
DT40 TDP1 CPT: DT40-hTDP1 cell growth loss with CPT. chicken DT40 Tdp1-/-;hTDP1 cells + 20 nM CPT, ATP luminescence, 48 h. Potency, µM (series often up to 46.2 µM), most hits filed as inhibitors. 12% of 420,000 active. AID 686979; further: nearly all actives have a fitted effect of over 55% in size
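Chicken DT40 Tdp1-/- cells stably complemented with human TDP1 were seeded at 400 cells/well in medium containing 20 nM camptothecin, exposed to pin-transferred compounds, and grown at 37 °C for at least 48 hr. Viability was read as ATP luminescence.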
Of the large screens only hits and unclear results are named; the others gave an inactive call. Hits are enriched below; roughly 19% of the tested compounds scored in any of these assays. The call rests on the fitted dose curve; in most records, active means well fitted curve in the direction sought with a large enough effect; inconclusive means small, poorly fitted or top-dose-only effect, or another doubt; inactive means no such curve, though single readings can be large; an effect the other way counts as inactive or inconclusive.

COC(=O)c1ccccc1NC(=O)Cc1nc(-c2ccc(OC)cc2)no1	KB-V1 cytotox inconclusive (no result: HT1080NT lethal, HT1080 IDH1KD tx)
CCCn1c(SCc2nc(-c3ccccc3OCC)no2)nnc1-c1ccc(Cl)cc1	TDP1 cell noCPT 18µM, DT40 TDP1 CPT inconclusive (no result: HT1080NT lethal, HT1080 IDH1KD tx)
Cc1nn(C)cc1/C=N\NC(=O)c1csc2c1CCCC2	TDP1 cell noCPT inconclusive, DT40 TDP1 CPT inconclusive
CCN1C(=O)S/C(=C\c2ccc(N3CCOCC3)cc2C)C1=O	TDP1 cell noCPT 16µM, DT40 TDP1 CPT 15µM
Cc1c(CC(=O)NCCc2ccccc2F)c(=O)oc2cc(O)c(Cl)cc12	none (no result: HT1080NT lethal, KB-3-1 tox, HT1080 IDH1KD tx, KB-V1 cytotox)
Cc1ccc(OCC(=O)N/N=C/C=C/c2ccco2)c(Br)c1	TDP1 cell noCPT inconclusive, HT1080 IDH1KD tx inconclusive, DT40 TDP1 CPT 18µM
COc1cccc(-c2nc3cc4c(cc3cc2CN(C(=O)c2cc(C)nn2C)C2CC2)CCC4)c1OC	TDP1 cell noCPT 16.4µM, DT40 TDP1 CPT 4.11µM (no result: HT1080NT lethal, KB-3-1 tox, HT1080 IDH1KD tx, KB-V1 cytotox)
O=C(Nc1ccccc1F)c1ccc2sc([C@@H]3O[C@H](CO)[C@H](O)[C@H](O)[C@H]3O)nc2c1	none
CC(C)OC(=O)CC1C(=O)NCCN1C(=S)NC(=O)c1ccc(F)cc1 (stereo unspecified)	TDP1 cell noCPT inconclusive
Cc1ccc(Cl)cc1NC(=O)c1cnc(N2CCCCC2)c2ccccc12	TDP1 cell noCPT 13µM, DT40 TDP1 CPT 18µM (no result: HT1080NT lethal, HT1080 IDH1KD tx)
Cc1c(Br)cccc1NC(=O)C1(C)CCN1Cc1ccccc1OC(F)F (stereo unspecified)	HT1080NT lethal inconclusive, TDP1 cell noCPT inconclusive, HT1080 IDH1KD tx inconclusive, DT40 TDP1 CPT 26µM
O=C(c1c(F)cccc1F)N1CCN(c2cccc(C(F)(F)F)c2)CC1	TDP1 cell noCPT inconclusive, DT40 TDP1 CPT inconclusive
O=c1ccn(-c2cccc(C(F)(F)F)c2)nc1-c1ccn(-c2ccccc2F)n1	TDP1 cell noCPT inconclusive, KB-V1 cytotox inconclusive, DT40 TDP1 CPT inconclusive
O=C(CN1c2cccc3cccc(c23)S1(=O)=O)NCc1ccccc1Cl	TDP1 cell noCPT inconclusive, DT40 TDP1 CPT inconclusive
CC(O)(CS(=O)(=O)Cc1ccccc1)C(=O)Nc1cccc(C(F)(F)F)c1 (stereo unspecified)	HT1080 IDH1KD tx inconclusive, KB-V1 cytotox 14.6µM
CCCCN(Cc1ccccc1)S(=O)(=O)c1cc(Br)cc2c1N(C(C)=O)CC2	TDP1 cell noCPT inconclusive, DT40 TDP1 CPT inconclusive (no result: HT1080NT lethal, HT1080 IDH1KD tx)
O=C(/C=C/c1ccccc1)Nc1cccc(C(=O)NCCCCc2ccccc2)c1	TDP1 cell noCPT 18µM, DT40 TDP1 CPT inconclusive
CCOC(=O)[C@]12CCC=C1N(Cc1ccc(Cl)cc1Cl)C(=O)[C@H](CC(=O)NCC13CC4CC(CC(C4)C1)C3)C2	TDP1 cell noCPT 21µM, KB-3-1 tox inconclusive, DT40 TDP1 CPT inconclusive
CC1C(=O)N(Cc2cn(CCC3OCCO3)nn2)CCS(=O)(=O)N1Cc1ccc(-c2cccc(N(C)C)c2)cc1 (stereo unspecified)	TDP1 cell noCPT 16µM, DT40 TDP1 CPT 9.2µM
CCOc1ccc(CSC(=N)N)cc1Cl	TDP1 cell noCPT 12µM, DT40 TDP1 CPT 15µM
CCCOC1CCCN(C(=O)c2cc(COc3c(F)cccc3F)on2)C1 (stereo unspecified)	TDP1 cell noCPT inconclusive, KB-V1 cytotox inconclusive, DT40 TDP1 CPT inconclusive
N#CCCn1c(=O)c(-c2ccc(Cl)cc2)nc2cnc(OCc3ccccc3)nc21	none (no result: HT1080NT lethal, KB-3-1 tox, HT1080 IDH1KD tx, KB-V1 cytotox)
Cn1c2ccccc2c(=O)c2ccc(C#CC3(N)CCCCC3)cc21	HT1080NT lethal inconclusive, TDP1 cell noCPT 13µM, KB-3-1 tox inconclusive
CCOC(=O)C1=CCC(C(C)(C)C)N(S(=O)(=O)c2ccc(C)cc2)C1 (stereo unspecified)	TDP1 cell noCPT inconclusive, DT40 TDP1 CPT inconclusive
